Reference: PubChem BioAssay (Tox21)
Records with an inconclusive call do not appear. Calls of active or inactive are those of the source. Unless noted, calls come from the whole dose curve; as a rule, active = well fitted curve in the direction sought with a large enough effect in the repeat runs; inconclusive = weak or mixed curves; inactive = no such curve, though single readings can be large; an effect the other way counts as inactive or inconclusive.

What was measured:
[1] = qHTS RealTime-Glo MT Cell Viability Assay in HEK293 cells - 0 hour (AID 1224880); note: top concentration of the series differs between compounds; nearly all actives have a fitted effect of over 45% in size
How it was run: (§1)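 Viable HEK293 cells reduce a cell-permeant prosubstrate; the product diffuses out and is consumed by NanoLuc in the medium to give light. Compounds went in after a 5 h incubation and plates were read over the treatment course.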

[2] = A CellTox Green Cytotoxicity Assay to monitor cytotoxicity in HEK293 cells - 32 hour (AID 1224881); note: nearly all actives have a fitted effect of over 40% in size; note: potency is the fitted concentration of half-maximal effect
How it was run: (§2)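 Fluorescence intensity, read at 0, 8, 16, 24, 32 and 40 h of compound treatment, reflected dye binding to DNA of dead HEK293 cells; compounds (23 nL, DMSO) were added 5 h after plating cells with reagent.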

[3] = A CellTox Green Cytotoxicity Assay to monitor cytotoxicity in HepG2 cells - 0 hour (AID 1224882); note: nearly all actives have a fitted effect of over 35% in size; note: potency is the fitted concentration of half-maximal effect
How it was run: (§3)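 Using 1536-well format, dye-containing HepG2 suspension was seeded, allowed 5 h at 37 C/5% CO2, dosed by pintool with compounds, positive and negative controls, and imaged for fluorescence across 40 h.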

[4] = A CellTox Green Cytotoxicity Assay to monitor cytotoxicity in HEK293 cells - 8 hour (AID 1224884); note: nearly all actives have a fitted effect of over 35% in size; note: potency is the fitted concentration of half-maximal effect
How it was run: as §2

[5] = qHTS RealTime-Glo MT Cell Viability Assay in HEK293 cells - 24 hour (AID 1224886); note: nearly all actives have a fitted effect of over 50% in size; note: potency is the fitted concentration of half-maximal effect; for activity change, negative = cytotoxicity: top concentration of the series differs between compounds
How it was run: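 Reads taken at 0, 8, 16, 24, 32 and 40 h from the same wells. HEK293 cells (600/well) carried RealTime-Glo reagents from seeding, with compound added after a 5 h settle at 37 C.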

[6] = qHTS RealTime-Glo MT Cell Viability Assay in HEK293 cells - 8 hour (AID 1224887); note: nearly all actives have a fitted effect of over 50% in size; note: potency is the fitted concentration of half-maximal effect; for activity change, negative = cytotoxicity: top concentration of the series differs between compounds
How it was run: as §1

[7] = qHTS RealTime-Glo MT Cell Viability Assay in HepG2 cells - 0 hour (AID 1224889); note: nearly all actives have a fitted effect of over 50% in size
How it was run: (§4)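 HepG2 suspension premixed with RealTime-Glo reagents is plated at 600 cells per well and left 5 h at 37 C/5% CO2. Compounds in DMSO then go in, and bioluminescence reflecting viable cell number is recorded over 40 h.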

[8] = qHTS assay to identify small molecule antagonists of the estrogen receptor alpha (ER-alpha) signaling pathway using the BG1 cell line in the presence of 0.1 nM 17-beta-estradiol - cell viability counter screen (AID 1259241); note: nearly all actives have a fitted effect of over 40% in size
How it was run: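 Following 5 days in phenol red-free medium with charcoal-stripped serum, VM7Luc4E2 cells received test compounds alongside 0.1 nM 17beta-estradiol (final) at 37C for 22 hr. Live cells were then quantified via protease-substrate fluorescence.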

[9] = qHTS assay to identify small molecule antagonists of the androgen receptor (AR) signaling pathway using the MDA cell line in the presence of 0.5 nM R1881 - cell viability counter screen (AID 1259242); note: nearly all actives have a fitted effect of over 45% in size
How it was run: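 Viability of MDA-kb2 cells was multiplexed with the luciferase AR readout; after 16 hr with compounds and R1881 at 0.5 nM final, CellTiter-Fluor fluorescence was recorded.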

[10] = target: Androgen receptor (Homo sapiens) (UniProt P10275); test: qHTS assay to identify small molecule antagonists of the androgen receptor (AR) signaling pathway using the MDA cell line in the presence of 0.5 nM R1881 (AID 1259243); note: nearly all actives have a fitted effect of over 50% in size; note: potency is the fitted concentration of half-maximal effect
Androgen receptor (Homo sapiens), sequence (P10275 whole entry, looked up): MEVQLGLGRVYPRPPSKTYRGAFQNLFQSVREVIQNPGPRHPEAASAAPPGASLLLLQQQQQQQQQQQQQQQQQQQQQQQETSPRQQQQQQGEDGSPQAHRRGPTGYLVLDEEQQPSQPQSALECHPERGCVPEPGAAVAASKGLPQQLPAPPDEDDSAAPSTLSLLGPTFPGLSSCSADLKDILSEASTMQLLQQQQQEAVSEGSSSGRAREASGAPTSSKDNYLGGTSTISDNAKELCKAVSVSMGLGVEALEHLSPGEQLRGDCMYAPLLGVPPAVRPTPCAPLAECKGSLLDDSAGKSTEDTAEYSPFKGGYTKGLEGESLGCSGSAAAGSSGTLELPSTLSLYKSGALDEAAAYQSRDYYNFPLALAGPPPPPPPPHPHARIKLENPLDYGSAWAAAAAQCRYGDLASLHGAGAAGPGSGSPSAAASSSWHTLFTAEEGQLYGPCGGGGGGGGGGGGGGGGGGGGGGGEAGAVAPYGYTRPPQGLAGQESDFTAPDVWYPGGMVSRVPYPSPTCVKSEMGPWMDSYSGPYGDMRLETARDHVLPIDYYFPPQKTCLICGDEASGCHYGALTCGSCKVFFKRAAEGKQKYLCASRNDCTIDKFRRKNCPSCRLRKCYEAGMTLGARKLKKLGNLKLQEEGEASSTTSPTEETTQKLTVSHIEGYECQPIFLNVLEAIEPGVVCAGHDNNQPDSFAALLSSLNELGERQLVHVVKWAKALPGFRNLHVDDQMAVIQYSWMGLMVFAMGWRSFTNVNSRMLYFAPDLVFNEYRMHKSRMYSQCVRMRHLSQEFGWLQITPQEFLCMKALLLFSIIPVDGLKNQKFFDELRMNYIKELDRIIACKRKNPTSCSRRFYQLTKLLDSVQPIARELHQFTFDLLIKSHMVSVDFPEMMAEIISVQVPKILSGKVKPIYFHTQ
How it was run: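 Reporter cells cultured without CO2 receive test chemicals, then 0.5 nM R1881 final; after 16 hr at 37C, ONE-Glo is added and light output recorded.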

[11] = target: Estrogen receptor (Homo sapiens) (UniProt P03372); test: qHTS assay to identify small molecule antagonists of the estrogen receptor alpha (ER-alpha) signaling pathway using the BG1 cell line in the presence of 0.1 nM 17-beta-estradiol (AID 1259244); note: nearly all actives have a fitted effect of over 50% in size; note: potency is the fitted concentration of half-maximal effect
Estrogen receptor (Homo sapiens), sequence (P03372 whole entry, looked up): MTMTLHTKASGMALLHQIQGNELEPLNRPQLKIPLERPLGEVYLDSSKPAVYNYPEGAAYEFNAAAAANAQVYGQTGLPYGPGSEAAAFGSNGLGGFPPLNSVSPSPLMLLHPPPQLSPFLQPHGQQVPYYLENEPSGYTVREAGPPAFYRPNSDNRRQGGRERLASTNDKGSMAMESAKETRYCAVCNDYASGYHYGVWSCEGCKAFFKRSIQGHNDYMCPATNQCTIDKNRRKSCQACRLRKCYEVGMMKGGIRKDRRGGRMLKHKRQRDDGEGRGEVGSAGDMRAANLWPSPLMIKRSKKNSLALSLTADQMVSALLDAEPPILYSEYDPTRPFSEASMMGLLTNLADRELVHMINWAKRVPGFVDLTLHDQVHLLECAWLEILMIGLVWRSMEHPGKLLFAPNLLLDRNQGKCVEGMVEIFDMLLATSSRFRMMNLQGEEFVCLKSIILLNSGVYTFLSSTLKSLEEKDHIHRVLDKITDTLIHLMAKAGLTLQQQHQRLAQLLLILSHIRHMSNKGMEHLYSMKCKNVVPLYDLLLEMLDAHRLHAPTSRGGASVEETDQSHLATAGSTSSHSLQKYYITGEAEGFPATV
How it was run: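 Estradiol at 0.1 nM (final) stimulates the endogenous ER-alpha of VM7Luc4E2 cells carrying an ERE-driven luciferase; compounds are co-incubated 22 h at 37C and luciferase output quantified by luminescence.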

[12] = qHTS assay to identify small molecule HDAC inhibitors (AID 1259364);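 note: wild-type HCT-116 cells with endogenous class I/II HDAC activity; top concentration of the series differs between compounds; nearly all actives have a fitted effect of over 45% in size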
How it was run: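 Read-out: luminescence of HDAC-Glo I/II reagent, 30 min RT, reflecting class I/II deacetylase activity in whole HCT-116 cells pre-exposed 2 h to DMSO-dissolved compounds.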

[13] = qHTS assay to identify small molecule HDAC inhibitors - cell viability counter screen (AID 1259365)
How it was run: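 HCT-116 wild-type, overnight attachment; 2hr drug exposure, 37C; CellTiter-Glo luminescent ATP readout after 30min RT.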

[14] = qHTS assay to identify small molecule agonists of the sonic hedgehog signaling (Shh) pathway - cell viability counter screen (AID 1259366); note: nearly all actives have a fitted effect of over 50% in size
How it was run: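 Compounds in DMSO were pin-transferred onto 3T3 Gli1-Luc cells that had settled 4hr; plates then stood 24hr at 37C and 5% CO2. One hour before the end, CellTiter-Fluor was added and fluorescence recorded.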

[15] = qHTS assay to identify small molecule antagonists of the sonic hedgehog signaling (Shh) pathway - cell viability counter screen (AID 1259367); note: nearly all actives have a fitted effect of over 55% in size
How it was run: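 NIH/3T3-derived Gli1-Luc reporter cells (2,000 per well) rested 4 hr at 37 C, then received DMSO compounds plus conditioned medium. After 23 hr of treatment, CellTiter-Fluor was added for 1 hr at 37C and fluorescence read.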

[16] = A CellTox Green Cytotoxicity Assay to monitor cytotoxicity in HepG2 cells - 32 hour (AID 1224883); note: nearly all actives have a fitted effect of over 50% in size
How it was run: as §3

[17] = A CellTox Green Cytotoxicity Assay to monitor cytotoxicity in HEK293 cells - 16 hour (AID 1224888); note: nearly all actives have a fitted effect of over 35% in size
How it was run: as §2

[18] = A CellTox Green Cytotoxicity Assay to monitor cytotoxicity in HepG2 cells - 8 hour (AID 1224890); note: nearly all actives have a fitted effect of over 45% in size; note: potency is the fitted concentration of half-maximal effect
How it was run: as §3

[19] = qHTS RealTime-Glo MT Cell Viability Assay in HepG2 cells - 16 hour (AID 1224885); note: nearly all actives have a fitted effect of over 50% in size; note: potency is the fitted concentration of half-maximal effect
How it was run: as §4

[20] = qHTS assay to identify small molecule phospholipidosis (PLD) inducers (AID 1259344; active = well fitted curve in the direction sought with a large enough effect; an effect the other way counts as inactive or inconclusive)
How it was run: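 HepG2 cells on collagen I, attached 4 h at 37 C, were co-treated with compound and LipidTOX Red dye for 24 h at 37 C, then fixed with paraformaldehyde plus Hoechst 33342 and imaged by high-content microscopy for phospholipid accumulation.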
% is set by controls: 0 for no effect and ±100 for the full control effect.

Nc1ccc(Cl)cc1[N+](=O)[O-]
active: Potency [10] 27 µM
inactive: Potency [1] | Potency [2] | Potency [3] | Potency [4] | Potency [5] | Potency [6] | Potency [7] | Potency [8] | Potency [9] | Potency [11] | Potency [12] | Potency [13] | Potency [14] | Potency [15]

Cc1cc(C(=C2C=CC(=Nc3ccc(S(=O)(=O)O)cc3S(=O)(=O)O)C=C2)c2ccc(Nc3ccc(S(=O)(=O)O)cc3)cc2)ccc1N
inactive: Potency [1] | Potency [2] | Potency [16] | Potency [4] | Potency [5] | Potency [6] | Potency [17] | Potency [18] | Potency [9] | Potency [11] | Potency [12] | Potency [13] | Potency [14] | Potency [15]

c1cnc2c(n1)CCCC2
inactive: Potency [1] | Potency [19] | Potency [5] | Potency [6] | Potency [7] | Potency [8] | Potency [9] | Potency [10] | Potency [12] | Potency [13] | Potency [14] | Potency [15]
active: Potency [2] 43.6 µM | Potency [3] 24.5 µM | Potency [4] 43.6 µM | Potency [18] 38.9 µM

O=C(O)Cc1ccc(-c2ccccc2)cc1
inactive: Potency [1] | Potency [2] | Potency [3] | Potency [4] | Potency [19] | Potency [5] | Potency [6] | Potency [17] | Potency [7] | Potency [18] | Potency [8] | Potency [9] | Potency [10] | Potency [11] | outcome [20] | Potency [13] | Potency [14] | Potency [15]

CC(C)c1nnc2ccc(-c3ocnc3-c3cc(F)ccc3F)cn12
inactive: Potency [1] | Potency [2] | Potency [3] | Potency [19] | Potency [17] | Potency [7] | Potency [18] | Potency [8] | Potency [9] | Potency [12] | Potency [13] | Potency [14] | Potency [15]
active: Potency [5] 19.5 µM | Potency [6] 19.5 µM | Potency [11] 30.6 µM

CCCC(=O)O[C@]1(C(=O)COC(=O)CC)CC[C@H]2[C@@H]3CCC4=CC(=O)CC[C@]4(C)[C@H]3[C@@H](O)C[C@@]21C
inactive: activity change, negative = cytotoxicity [1] 0.536% [at 15.8 µM] | cytotoxicity increase [2] -18.3% [at 15.8 µM] | cytotoxicity increase [16] -8.25% [at 15.8 µM] | cytotoxicity increase [4] -4.08% [at 15.8 µM] | activity change, negative = cytotoxic [19] 1.6% [at 15.8 µM] | activity change, negative = cytotoxicity [5] 2.56% [at 15.8 µM] | activity change, negative = cytotoxicity [6] 0.511% [at 15.8 µM] | activity change [17] -13.4% [at 15.8 µM, hits give high values] | activity change, negative = cytotoxicity [7] -13.7% [at 15.8 µM] | cytotoxicity increase [18] -2.4% [at 15.8 µM] | activity change, negative = cytotoxicity [8] 7.4% [at 19 µM] | viability change, negative = cytotoxic [9] 0.0902% [at 19 µM] | Potency [10] | activity change, negative = inhibition [11] 31.4% [at 19 µM] | PLD induction [20] -3.36% [at 7.66 µM] | activity change, negative = inhibition [12] -0.144% [at 19 µM] | activity change, negative = cytotoxicity [13] -1.94% [at 19 µM] | viability change, negative = cytotoxic [14] 2.28% [at 19 µM] | viability change, negative = cytotoxic [15] -1.17% [at 19 µM]

CCOc1cc(N)c(Cl)cc1C(=O)NCC1CN(Cc2ccc(F)cc2)CCO1 (stereo not given)
active: Potency [6] 19 µM
inactive: Potency [1] | Potency [2] | Potency [3] | Potency [4] | Potency [17] | Potency [18] | Potency [8] | Potency [9] | outcome [20] | Potency [12] | Potency [13] | Potency [14] | Potency [15]

CCCCCCCC/C=C\CCCCCCCC(=O)OC
inactive: Potency [1] | Potency [2] | Potency [3] | Potency [4] | Potency [19] | Potency [5] | Potency [6] | Potency [17] | Potency [7] | Potency [18] | Potency [8] | Potency [9] | Potency [12] | Potency [13] | Potency [14] | Potency [15]

CCCCC/C(=C\c1ccccc1)CO
inactive: Potency [1] | Potency [3] | Potency [16] | Potency [5] | Potency [7] | Potency [18] | Potency [8] | Potency [9] | Potency [12] | Potency [13] | Potency [14] | Potency [15]
active: Potency [2] 43.1 µM

COc1ccc(CCC(=O)c2c(O)cc(O[C@@H]3O[C@H](CO)[C@@H](O)[C@H](O)[C@H]3O[C@@H]3O[C@@H](C)[C@H](O)[C@@H](O)[C@H]3O)cc2O)cc1O
inactive: Potency [1] | Potency [2] | Potency [3] | Potency [4] | Potency [19] | Potency [6] | Potency [17] | Potency [7] | Potency [18] | Potency [8] | Potency [9] | Potency [10] | Potency [11] | Potency [12] | Potency [13] | Potency [14] | Potency [15]

CCOC(=O)[C@@H](C)Oc1ccc(Oc2nc3ccc(Cl)cc3o2)cc1
inactive: Potency [1] | Potency [2] | Potency [3] | Potency [4] | Potency [17] | Potency [7] | Potency [18] | Potency [8] | Potency [9] | Potency [10] | Potency [13] | Potency [14] | Potency [15]
active: Potency [19] 8.71 µM | Potency [6] 21.9 µM

C=CCOC(=O)/C=C\C(=O)OCC=C
inactive: Potency [1] | Potency [2] | Potency [3] | Potency [4] | Potency [19] | Potency [6] | Potency [7] | Potency [18] | Potency [8] | Potency [9] | Potency [10] | Potency [11] | Potency [12] | Potency [13] | Potency [14] | Potency [15]

O=C(/C=C/c1ccccc1)OCCCc1ccccc1
inactive: Potency [1] | Potency [2] | Potency [16] | Potency [4] | Potency [19] | Potency [5] | Potency [6] | Potency [17] | Potency [7] | Potency [18] | Potency [8] | Potency [9] | Potency [12] | Potency [13] | Potency [14] | Potency [15]

CCOC(=O)N1CCC(n2c(=O)[nH]c3cc(Cl)ccc32)CC1
active: Potency [10] 21.1 µM | Potency [11] 23.7 µM
inactive: Potency [1] | Potency [3] | Potency [16] | Potency [4] | Potency [19] | Potency [17] | Potency [7] | Potency [18] | Potency [8] | Potency [12] | Potency [13] | Potency [14] | Potency [15]
